Assay results from PubChem BioAssay (NCATS).
Values joined by “and” are separate entries in the source; they are usually repeats but may differ in a detail not shown here. Equal values may be shown once. Records with an inconclusive call do not appear. Active and inactive are the calls of the source. Calls follow the shape of the dose curve; as a rule, active = well fitted curve in the direction sought with a large enough effect; inconclusive = small, poorly fitted or top-dose-only effect, or another doubt; inactive = no such curve, though single readings can be large; an effect the other way counts as inactive or inconclusive.

What was measured:
[1] = qHTS assay for measurement of the activity of small molecule inhibitors on Zika virus induced Caspase-3 activity in human iPSC derived neural progenitor cells (hNPCs) (AID 1224857); also: % of control where 0% means no effect; nearly all actives have a fitted effect of over 65% in size
Summary of the method: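 hNPCs seeded 350 cells/well, cultured 16–20 h; compounds added 1 h before ZIKV (2 FFU/cell), 37 C 6 h. Caspase-Glo 3/7 luminescence after 30 min RT; % inhibition from induction scaled to uninfected (0%) and infected (100%) wells.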

[2] = qHTS assay for measurement of the activity of small molecule inhibitors on Zika virus induced Caspase-3 activity in human astrocytoma cells (AID 1224859);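 also: plate controls were ZIKV-infected untreated cells for no effect and uninfected cells for full effect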
Summary of the method: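 Luminescence read-out (Caspase-Glo 3/7, 30 min RT) of caspase activity in SNB-19 cells infected 6 h with ZIKV, 2 FFU/cell, after 1 h compound pretreatment; % inhibition from induction normalised to uninfected (0%) and infected (100%) wells.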

[3] = NS1 protein of Zika virus - qHTS assay to identify small molecule inhibitors in human HEK 293 cells (AID 1347053);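 also: series mostly up to about 46 µM; plate controls were infected untreated cells for no effect and uninfected cells for full effect; nearly all actives have a fitted effect of over 55% in size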
Summary of the method: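 TR-FRET signal from two anti-ZIKV NS1 antibodies quantified NS1 in HEK 293 cells 24 h after MR766 infection at MOI = 0.5; compounds were added 1 h before virus. Uninfected cells and infected cells defined the NS1 normalization range.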

[4] = qHTS of pediatric cancer cell lines to identify multiple opportunities for drug repurposing: Primary screen for TC32 cells (AID 1347089); also: % is scaled to controls: 0 for no effect and ±100 for the full control effect; nearly all actives have a fitted effect of over 60% in size
Summary of the method: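 Measured quantity: luminescence from CellTiter-Glo, reflecting metabolically active TC32 cells following 48 h of compound. Curves came straight from multi-point titrations, with 8 or 11 points in primary and 11 in confirmatory screening.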

[5] = qHTS Assay for Identifying Gametocytocidal Compounds (AID 743244);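 also: % is scaled to controls: 0 for no effect and ±100 for the full control effect; actives lower the fluorescent signal which means gametocytes are killed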; details: P. falciparum 3D7 stage III-V gametocytes, alamarBlue, 72 h; max response: stronger effect = lower value
Summary of the method: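 P. falciparum 3D7 stage III–V gametocytes (20,000 cells/well) were exposed to compounds for 72 h at 37 °C, 5% CO2. AlamarBlue was then added for 24 h; decreased resorufin fluorescence (Ex 525/Em 598 nm) indicated loss of viability.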

CCCCN(CCCC)C(C(N)=O)c1ccc(OC)cc1 (stereo unspecified)
inactive: Potency [1] | outcome [2] | Potency [3] | Potency [4]

COc1cc2c(cc1OC)CN(C(=O)[C@H](C)N[C@@H](CCc1ccccc1)C(=O)O)[C@H](C(=O)O)C2
inactive: Potency [1] | outcome [2] | Potency [3] | Potency [4]

CC1CCCCN1CCCOC(=O)c1ccc(OC2CCCCC2)cc1 (stereo unspecified)
inactive: Potency [1] | outcome [2] | Potency [3] | Potency [4]

CCOC(=O)c1cc(=O)c2c(OCC(COc3cccc4oc(C(=O)OCC)cc(=O)c34)OC(=O)[C@@H](N)CCCCN)cccc2o1
inactive: Potency [1] | outcome [2] | Potency [3] | Potency [4]

Nc1nc2ccccc2n1Cc1ccc(F)cc1
inactive: Potency [1] | outcome [2] | Potency [3] | Potency [4]

Cc1cccc(C)c1NC(=O)c1ccc(N)cc1
inactive: Potency [1] | outcome [2] | Potency [3] | Potency [4]

Cc1ccc(Cl)c(OCC(O)CNC(C)(C)C)c1 (stereo unspecified)
inactive: Potency [1] | outcome [2] | Potency [3] | Potency [4]

Oc1cccc2[nH]ccc12
inactive: Potency [1] | outcome [2] | Potency [3] | Potency [4]

COc1ccc2nc(SCc3ncc(C)c(OC)c3C)[nH]c2c1
inactive: Potency [1] | outcome [2] | Potency [3] | Potency [4]

C=CCNc1nc(NCC=C)nc(N2CCN(C(c3ccc(F)cc3)c3ccc(F)cc3)CC2)n1
inactive: Potency [1] | outcome [2] | Potency [3] | Potency [4]

O=C1CCCc2c(O)cccc21
inactive: Potency [1] | outcome [2] | Potency [3] | Potency [4]

CN1N=C(C(N)=O)CCC1=O
inactive: Potency [1] | outcome [2] | Potency [3] | Potency [4]

Cc1cc(CCCOc2c(C)cc(-c3noc(C(F)(F)F)n3)cc2C)on1
inactive: Potency [1] | outcome [2] | Potency [3] | Potency [4]

CCCCOC(=O)CCCCCCCCC(=O)OCCCC
inactive: Potency [1] | outcome [2] | Potency [3] | Potency [4]

O=C(O)CCCC[P+](c1ccccc1)(c1ccccc1)c1ccccc1
inactive: Potency [1] | outcome [2] | Potency [3] | Potency [4]

CC(=O)c1ccc(O)c(C(N)=O)c1
inactive: Potency [1] | outcome [2] | Potency [3] | Potency [4]

Cc1ccc2ccc(Cl)cc2n1
inactive: Potency [1] | outcome [2] | Potency [3] | Potency [4]

CCC(=O)Oc1ccc2c(c1)CC[C@@H]1[C@@H]2CC[C@@]2(C)[C@H]1C[C@@H](OC(=O)CC)[C@@H]2OC(=O)CC
inactive: Potency [1] | outcome [2] | Potency [3] | Potency [4]

Cc1onc(-c2c(Cl)cccc2Cl)c1C(=O)Cl
inactive: Potency [1] | outcome [2] | Potency [3] | Potency [4]

CO/N=C(/C(=O)N[C@@H]1C(=O)N2C(C(=O)[O-])=C(C[n+]3ccn4ncccc43)CS[C@H]12)c1nsc(N)n1
inactive: max response [5] -9.85% and -19.4% | Potency [1] | outcome [2] | Potency [3] | Potency [4]

CCOC(=O)N1CCC(n2c(=O)[nH]c3cc(Cl)ccc32)CC1
inactive: Potency [1] | outcome [2] | Potency [3] | Potency [4]

N#CC1(c2ccc(F)cc2)CCC(=O)CC1
inactive: Potency [1] | outcome [2] | Potency [3] | Potency [4]

CNC(=O)c1cnn(-c2nc(N)c3ncn([C@@H]4O[C@H](CO)[C@@H](O)[C@H]4O)c3n2)c1
inactive: Potency [1] | outcome [2] | Potency [3] | Potency [4]

O=C(CCCl)NCCc1ccccc1
inactive: Potency [1] | outcome [2] | Potency [3] | Potency [4]

CCCC(=O)O[C@]1(C(=O)CC)CC[C@H]2[C@@H]3CCC4=CC(=O)CC[C@]4(C)[C@H]3[C@@H](O)C[C@@]21C
inactive: Potency [1] | outcome [2] | Potency [3] | Potency [4]

O=C1NC(c2ccccc2)(c2ccccc2)C(=O)N1COP(=O)(O)O
inactive: Potency [1] | outcome [2] | Potency [3] | Potency [4]

Cc1[nH]cnc1-c1ccc(Cl)cc1
inactive: Potency [1] | outcome [2] | Potency [3] | Potency [4]

CCc1cc2cc(OC)c(OC)cc2c(Cc2ccccc2)n1
inactive: Potency [1] | outcome [2] | Potency [3] | Potency [4]

COc1ccc2c(c1)CCCC2=O
inactive: Potency [1] | outcome [2] | Potency [3] | Potency [4]

O=C(O)C1CCC1
inactive: Potency [1] | outcome [2] | Potency [3] | Potency [4]

CC(CC1c2ccccc2CCc2ccccc21)CN(C)C (stereo unspecified)
inactive: Potency [1] | outcome [2] | Potency [3] | Potency [4]

CCOc1ncc(F)c(=O)[nH]1
inactive: Potency [1] | outcome [2] | Potency [3] | Potency [4]

CCOC(=O)C(O)c1ccccc1 (stereo unspecified)
inactive: Potency [1] | outcome [2] | Potency [3] | Potency [4]

OC1(c2ccccc2)CCNCC1
inactive: Potency [1] | outcome [2] | Potency [3] | Potency [4]

C[C@H](N)C(=O)N[C@@H](C)C(=O)NC1[C@H]2CN(c3nc4c(cc3F)c(=O)c(C(=O)O)cn4-c3ccc(F)cc3F)C[C@@H]12 (stereo partly specified)
inactive: Potency [1] | outcome [2] | Potency [3] | Potency [4]
